From PubChem BioAssay
Only some compounds are listed: those with a hit (about 1.8% of all), similar ones and a draw of the others.
AF4-AF9 inh: inhibitors of AF4 peptide binding to AF9, primary screen, biochemical, AlphaScreen, biotin-AF4 peptide, FLAG-AF9, single point; 350,000 tested, 0.47% active; inhibition, % at 10 µM; Protein AF-9 (Homo sapiens), P42568; AID 651704, 2012;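 active = every replicate reaching a set inhibition limit, whatever the replicate mean, cut at about 25% in these data; inconclusive = mean inhibition reaches that limit but some replicates miss it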;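 also: 0% = plate neutral control median and 100% = total signal loss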
Target sequence (P42568 whole entry, looked up): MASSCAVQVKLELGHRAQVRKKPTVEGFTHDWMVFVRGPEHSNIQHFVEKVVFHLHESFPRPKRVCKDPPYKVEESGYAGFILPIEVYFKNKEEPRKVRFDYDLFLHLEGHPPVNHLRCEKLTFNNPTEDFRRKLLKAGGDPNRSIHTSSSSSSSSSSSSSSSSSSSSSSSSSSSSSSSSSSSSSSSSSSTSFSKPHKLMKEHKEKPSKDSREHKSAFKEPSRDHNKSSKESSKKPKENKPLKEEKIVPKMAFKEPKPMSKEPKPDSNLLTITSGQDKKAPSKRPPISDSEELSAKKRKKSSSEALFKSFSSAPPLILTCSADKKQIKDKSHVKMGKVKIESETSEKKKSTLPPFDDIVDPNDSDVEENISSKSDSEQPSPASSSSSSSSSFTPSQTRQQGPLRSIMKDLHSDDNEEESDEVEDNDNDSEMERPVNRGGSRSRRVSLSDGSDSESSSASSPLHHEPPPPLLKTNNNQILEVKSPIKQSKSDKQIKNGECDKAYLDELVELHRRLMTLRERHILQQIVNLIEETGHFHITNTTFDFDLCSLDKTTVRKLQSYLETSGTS
ERp5 inh: inhibitors of ERp5-driven insulin aggregation, primary screen, biochemical, turbidity, absorbance 650 nm, single point; 90 min; inhibition, % at 9.99 µM; 350,000 tested, 0.05% active; AID 651711, 2012; Protein disulfide-isomerase A6 (Homo sapiens), Q15084;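 active = mean replicate inhibition above about 25%, with every replicate also reaching it, limit read from the data, passing the limit was not always enough; inconclusive = only one of those two criteria met; inactive = neither criterion met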
ERAP1 inh: human ERAP1 aminopeptidase inhibitors, primary screen, biochemical, single point, plate reader; Endoplasmic reticulum aminopeptidase 1 (Homo sapiens), Q9NZ08; recombinant ERAP1, Leu-AMC fluorescence, 60 min; inhibition, % at 10.7 µM; 340,000 tested, 0.15% active; AID 652197, 2013;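 active = mean replicate inhibition of at least 30%, or all replicates individually reaching that 30% level; inactive = mean below 30% and not every replicate reaching it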;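 also: 0% = neutral control wells and 100% = L-leucinethiol positive control wells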
PDI inh: inhibitors of human PDI, primary screen, biochemical, turbidity, single point, plate reader | 350,000 tested, 0.052% active | AID 588391, 2011 | Protein disulfide-isomerase (Homo sapiens), P07237 | PDI insulin aggregation turbidity, A650, 90 min | inhibition, % at 10 µM;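 active = mean inhibition across replicates of 30% or more, whatever share of single replicates reach that level; inconclusive = mean inhibition below 30% while every single replicate reaches 30%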
DENV2 CPE: inhibitors of DENV2 cytopathic effect, primary screen, cell-based, plate reader, single concentration | DENV2-infected cells, cytopathic effect rescue | CPE inhibition, % at 9.99 µM | 350,000 tested, 1.7% active | AID 651640, 2012; in the data active = CPE inhibition above about 20%, passing the limit was not always enough; inconclusive = no clear call, values can overlap the other calls; tested in BHK-21 cells;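 also: 0% = median of neutral control wells and 100% = median of positive control wells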
Active calls of the source: *; ? = inconclusive; . = not tested or not shown.

SMILES | AF4-AF9 inh | ERp5 inh | ERAP1 inh | PDI inh | DENV2 CPE
CN1CCN(C(=O)c2cc3c(c(-c4cccc(C#CCC5CCCC5)c4)n2)[C@H](CCO)N(S(=O)C(C)(C)C)C3)CC1 (stereo partly specified) | 7 | 5 | -2 | . | 5
Cc1cccc(-c2ccc([C@H]3[C@@H](CO)N4CCCCN(C(=O)c5cccnc5)C[C@H]34)cc2)c1 | -3 | -1 | 1 | . | -12
CCOC1=C2CN(S(=O)(=O)c3ccc(C)cc3)C(c3cccc(Cl)c3)CC2N(S(=O)(=O)c2ccc(Cl)cc2)C(c2ccccc2)C1 (stereo unspecified) | . | 2 | -4 | . | 32*
C[C@@H]1CCCCO[C@H](CN(C)Cc2ccccc2)[C@H](C)CN([C@@H](C)CO)C(=O)c2cc(NC(=O)c3ccccc3)ccc2O1 | . | . | . | . | 27*
C[C@@H]1CN([C@@H](C)CO)C(=O)c2cc(NS(C)(=O)=O)ccc2O[C@@H](C)CCCCO[C@@H]1CN(C)C(=O)Nc1ccc(C(F)(F)F)cc1 | -17 | 1 | -1 | . | 46*
CCN1CCN(c2ccc(S(=O)(=O)N3CCCCC3)cc2NC(=O)c2ccccc2)CC1 | -30 | 10 | 103* | -4 | -12
C[C@@H]1CCCCO[C@@H](CN(C)S(=O)(=O)c2ccc(F)cc2)[C@@H](C)CN([C@H](C)CO)C(=O)c2cc(NC(=O)Nc3ccc(C(F)(F)F)cc3)ccc2O1 | -7 | 1 | 4 | . | 88*
O=C(O)CCC(=O)Nc1ccc(SSc2ccc(NC(=O)CCC(=O)O)cc2)cc1 | -3 | 3 | 38* | 11 | 2
C[C@@H]1CN([C@@H](C)CO)C(=O)Cc2cc(NS(=O)(=O)c3cccs3)ccc2O[C@@H]1CN(C)Cc1ccccc1 | -1 | 1 | 1 | . | -4
CC(C)(C)n1nnnc1C(c1cc2ccccc2o1)N1CCOCC1 (stereo unspecified) | -1 | 8 | -3 | . | 107*
CC(C)(C)C1CCC(OC(=O)C[N+]2(C)CCCCC2)CC1 (stereo unspecified) | -1 | 6 | 3 | 4 | 1
CC(=O)N[C@H]1C=C[C@H](CC(=O)NCc2ccc(Cl)cc2)O[C@H]1CO | -1 | -5 | 0 | . | 32*
O=C(C[C@@H]1C[C@@H]2c3cc(NC(=O)NC4CCCC4)ccc3O[C@@H]2[C@H](CO)O1)NCc1cccnc1 | 2 | -2 | 2 | . | ?
CC(=O)N1CC2(C1)[C@H](c1ccc(-c3ccc(C#N)cc3)cc1)[C@@H](CO)N2C(=O)C1CC1 | 0 | -1 | 0 | . | 84*
CSc1ccccc1NC(=O)CN1c2ccccc2CC1C (stereo unspecified) | 51* | -1 | -1 | 8 | 0
Cc1noc(C)c1NC(=O)Nc1ccc2c(c1)CC(=O)N([C@@H](C)CO)C[C@@H](C)[C@H](CN(C)S(=O)(=O)c1cccs1)O2 | 7 | -4 | 0 | . | 1
CC(C)CCNCC(O)CON=C1c2ccccc2-c2ccccc21 (stereo unspecified) | 27* | 3 | -1 | 0 | .
OC[C@@H]1Nc2ccc(C#Cc3ccc(F)cc3)cc2[C@H]2[C@@H]1CCN2Cc1nccs1 | . | 1 | . | . | .
C#CCOCCOCCOCCNc1nc(N2CCN(C(=O)[C@H](CCCCN)n3cc([C@@H](N)C(C)CC)nn3)CC2)nc(N2CCN(C(=O)[C@H](Cc3ccc(O)cc3)n3cc([C@@H](N)CC(C)C)nn3)CC2)n1 (stereo partly specified) | 30* | -4 | -10 | 8 | -1
C[C@H](CO)N1C[C@H](C)[C@H](CN(C)C(=O)c2ccncc2)OCCCC[C@H](C)Oc2ccc(NS(C)(=O)=O)cc2C1=O | 2 | 3 | 0 | . | 8
C[C@@H]1CN([C@H](C)CO)C(=O)c2cc(NS(=O)(=O)c3ccccc3)ccc2O[C@@H](C)CCCCO[C@@H]1CN(C)S(C)(=O)=O | -1 | 7 | 0 | . | -4
C[C@H]1CN([C@@H](C)CO)C(=O)c2cc(NS(=O)(=O)c3ccccc3)ccc2O[C@H]1CN(C)Cc1ccc(Oc2ccccc2)cc1 | 4 | -2 | -1 | . | 35*
CCN(CC)CCCn1c2c(c(SCC(=O)Nc3cc(C)cc(C)c3)nc1=O)CCC2 | 2 | -1 | 1 | 0 | 22*
CCCC(=O)OC[C@H]1CN(C2CCCC2)S(=O)(=O)c2c(Oc3ccccc3)cccc2O1 | 0 | 4 | -7 | . | -3
Cc1ccc2c(c1)c1c3n2CCN(C(=O)C2CC2)C3CCC1 (stereo unspecified) | 1 | ? | 3 | -15 | 54*
SMILES | AF4-AF9 inh | ERp5 inh | ERAP1 inh | PDI inh | DENV2 CPE
O=C(c1cccc(F)c1)N1CCC2(CC1)NCCc1[nH]cnc12 | 1 | 6 | -2 | 12 | 5
COc1ccccc1N1C(=O)C2CCC(c3ccccc3)CC2C1=O (stereo unspecified) | 3 | 3 | -1 | 11 | 23*
COC(=O)c1c(-c2ccc(OC)cc2)sc2cc3c(cc12)OCO3 | -4 | -6 | 5 | 13 | 20*
C[C@@H]1CCCCO[C@@H](CN(C)C(=O)C2CCCCC2)[C@@H](C)CN([C@H](C)CO)C(=O)c2cc(NC(=O)Nc3cccc4ccccc34)ccc2O1 | -7 | 2 | 1 | . | 22*
NC(=S)N=Nc1c(O)n(Cc2ccccc2)c2ccccc12 | -13 | 2 | 1 | 15 | 63*
C/C(=N\NC(=O)c1ccc(CSc2cccc3cccnc23)cc1)C1CCCCC1 | -3 | -7 | -6 | 6 | 102*
C[C@@H]1CN([C@@H](C)CO)C(=O)c2cccc(NS(C)(=O)=O)c2O[C@@H]1CN(C)Cc1ccccc1 | 1 | 2 | 2 | . | 13
CO[C@@H]1CN(C)C(=O)c2cc(NS(C)(=O)=O)ccc2OC[C@@H](C)N(C(=O)c2ccc3c(c2)OCO3)C[C@@H]1C | -4 | -2 | 1 | . | -6
C[C@@H]1CCCCO[C@@H](CN(C)C)[C@H](C)CN([C@H](C)CO)C(=O)c2cc(NC(=O)Nc3ccc4c(c3)OCO4)ccc2O1 | 14 | -2 | -3 | . | -19
CO[C@H]1CN(C)C(=O)c2ccc(NC(=O)c3ccc(-c4ccccc4)cc3)cc2OC[C@@H](C)NC[C@H]1C | 10 | -2 | . | . | ?
C[C@H](CO)N1C[C@H](C)[C@@H](CN(C)Cc2ccncc2)Oc2ccc(NC(=O)CCC(F)(F)F)cc2C1=O | -8 | 0 | -2 | . | 4
O=C(C[C@@H]1CC[C@H]2[C@@H](COC[C@H](O)CN2C(=O)c2ccc3c(c2)OCO3)O1)NCCN1CCCCC1 | 3 | 2 | -1 | . | 0
O=C(O)C[C@@H]1CC[C@H](NC(=O)Nc2ccccc2)[C@@H](CO)O1 | -3 | 2 | -2 | . | 5
O=C(CCC(=O)N1CCN(S(=O)(=O)c2ccccc2)CC1)c1ccc(Br)cc1 | 4 | -2 | 3 | 0 | 8
CNC[C@H]1Oc2c(cccc2N(C)C)C(=O)N([C@H](C)CO)C[C@H]1C | -2 | -1 | -1 | . | 1
CO[C@@H]1CN(C)C(=O)c2cc(NC(=O)CC(F)(F)F)ccc2OC[C@H](C)N(S(=O)(=O)c2cn(C)cn2)C[C@@H]1C | 0 | 2 | 0 | . | 14
CCOC1=C2CN(S(=O)(=O)c3ccc(Cl)cc3)[C@H](c3ccccc3)C[C@@H]2N(S(=O)(=O)c2ccc(C)cc2)[C@H](c2ccccc2)C1 | -1 | -2 | -1 | . | 1
COCC(=O)N1[C@H](CO)[C@@H](c2ccc(-c3ccccc3)cc2)C12CN(C(C)=O)C2 | 0 | -6 | . | . | -1
